Compound activity as filed in PubChem BioAssay.
Compounds with a hit are over-represented: about 1.2% of the library has one in this group of screens.
BRCA1 expr act: activators of BRCA1 expression; Potency, µM (highest dose often 46.1 µM), for inactives: top-dose activation, actives largely listed as activators; 380,000 tested, 1.1% active; AID 624202; MCF7-BRCA1-FFLuc reporter, luminescence, 48 h; response scale: scaled: vehicle 0%, 10 µM genistein 100%; note: potency is the fitted concentration of half-maximal effect; nearly all actives have a fitted effect of over 80% in size
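Luminescence from a BRCA1-driven firefly luciferase in MCF7 cells was the read-out, taken 15 min after substrate addition following 48 h compound exposure at 37 °C. Data were normalized to a 10 microM genistein control and DMSO vehicle.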
TSHR antagonist: human thyrotropin receptor antagonism | P16473 | TSHR-expressing cells, TSH-stimulated cAMP HTRF, 2 h; active compounds read low | activity change, negative = inhibition, % at 11.5 µM | 330,000 tested, 0.2% active | AID 504810;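 active = activity change below a set negative limit, meaning inhibition stronger than a set level, cut at about -70% in these data; inconclusive = activity change between two set negative limits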; note: % is set by controls: 0 for no effect and ±100 for the full control effect
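Freshly harvested TSHR cells receive pin-tooled compound, then EC80 TSH at 4nM final. After 2 hours at 37 deg C, antibody in lysis buffer and cAMP-d2 are added; 30 minutes at ambient temperature precede the HTRF read.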
Anesthetic bind: candidate novel general anesthetic via apoferritin binding; P02791; apoferritin/1-aminoanthracene competitive binding, fluorescence; Potency, µM (titrated, usually from 77.5 µM), inactives show at the highest dose activity change, negative = displacement, most hits filed as inhibitors; 350,000 tested, 0.074% active; note: potency is the fitted concentration of half-maximal effect; % is set by controls: 0 for no effect and ±100 for the full control effect; nearly all actives have a fitted effect of over 20% in size
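Read-out: endpoint 1-AMA fluorescence, excitation 380 nm and emission 535 nm, after compounds sit 10 min at room temperature with 10 uM horse-spleen apoferritin in 50% saturated 1-AMA/PBS. Values come from four-parameter Hill fits.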
ASM inhibitor: human S-ASM enzyme inhibition; P17405; placental ASM, HMU-PC fluorogenic substrate, 60 min; Potency, µM (titrated, usually from 57.5 µM), without a hit: at the top dose activity change, negative = inhibition, hits mostly inhibitors; 340,000 tested, 0.006% active; AID 504937; note: potency is the fitted concentration of half-maximal effect
Target sequence (P17405 47-631 limits assumed): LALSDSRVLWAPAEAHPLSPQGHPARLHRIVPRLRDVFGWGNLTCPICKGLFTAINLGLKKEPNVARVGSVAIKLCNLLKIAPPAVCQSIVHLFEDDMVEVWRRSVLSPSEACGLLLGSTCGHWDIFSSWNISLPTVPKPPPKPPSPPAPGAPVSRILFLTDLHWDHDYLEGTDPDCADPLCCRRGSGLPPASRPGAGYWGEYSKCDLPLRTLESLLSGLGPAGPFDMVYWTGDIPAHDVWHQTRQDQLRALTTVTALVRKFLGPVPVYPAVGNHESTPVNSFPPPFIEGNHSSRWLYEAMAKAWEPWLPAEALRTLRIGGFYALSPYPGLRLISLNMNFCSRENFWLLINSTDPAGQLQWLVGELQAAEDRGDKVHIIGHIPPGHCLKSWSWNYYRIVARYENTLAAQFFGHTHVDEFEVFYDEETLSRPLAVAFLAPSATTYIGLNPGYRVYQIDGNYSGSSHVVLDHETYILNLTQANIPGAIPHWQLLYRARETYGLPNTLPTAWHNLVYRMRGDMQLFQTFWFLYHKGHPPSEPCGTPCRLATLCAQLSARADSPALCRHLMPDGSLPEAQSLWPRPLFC
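Human placenta-derived ASM preincubated with compound 10 min at room temperature, then reacted with 9 uM (final) fluorogenic HMU-PC substrate for 60 min at 37 C. Stop solution raises pH to 10; fluorescence read at Ex 386/Em 447 nm.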
PTAP TSG101 blk: blocks PTAP/TSG101 interaction to inhibit HIV-1 budding | Q99816 | Fluorescence polarization, FITC-PTAP peptide / Tsg101 binding | Potency, µM (highest dose often 115 µM), without a hit: at the top dose activity change, negative = inhibition, most hits filed as inhibitors | 340,000 tested, under 10 active | AID 493005; active = well fitted inhibition curve with a large enough effect in the main read-out, with a control signal flat, not every such curve was filed as active; inconclusive = small, poorly fitted or top-dose-only effect, or effect the other way, or a change in a side signal; inactive = no such curve, though single readings can be large or run the other way; note: potency is the fitted concentration of half-maximal effect; % of control where 0% means no effect
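Fluorescence anisotropy tracks displacement of a FITC-tagged PTAP peptide (50 nM) from the Tsg101 binding domain (10 uM), following a 20 min room-temperature incubation at pH 7.5.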
Starred values were filed as active, the others as inactive; ? = inconclusive; . = not tested or not shown; [ ] = remark or other dose. Unless noted, calls come from the whole dose curve; as a rule, active = well fitted curve in the direction sought with a large enough effect; inconclusive = small, poorly fitted or top-dose-only effect, or another doubt; inactive = no such curve, though single readings can be large; an effect the other way counts as inactive or inconclusive.

SMILES	BRCA1 expr act	TSHR antagonist	Anesthetic bind	ASM inhibitor	PTAP TSG101 blk
CCCCCCCCCCCCCCOS(=O)(=O)O	.	.	-23%	.	.
CCc1cc(C(=O)c2ccc(OC)cc2)c(N)s1	-28%	-8	-16%	-3%	0%
O=C1/C(=C/c2ccccc2)CSc2sccc21	86%	-4	14µM*	-3%	-2%
COc1ccc(C(=O)c2ccccc2O)c(O)c1	19%	4	0%[29.3 µM]	-2%	0%
CCN1CCN(c2cc(C)c3cc(NC(=O)c4ccccc4F)ccc3n2)CC1	.	70	2%	.	.
CC(=O)NCCC1CCCCN1C(=O)c1cc(COc2cc(C)ccc2C)on1 (stereo not given)	7.1µM*	7	-10%	2%	-2%
COC(c1ccccc1)c1nnc(CCC(=O)N(C)Cc2cccc(-n3cccn3)c2)o1 (stereo not given)	13µM*	-10	-6%	1%	-2%
COc1ccc(NC(=O)/C=C/c2ccco2)cn1	0%	3	-4%	0%	-2%
Fc1ccccc1COc1ccc(C(=S)N2CCCC2)cc1	11µM*	-3	?	2%	3%
COc1cccc(NC(=O)Nc2nc(-c3ccc(OC)c(OC)c3)cs2)c1	-102%	-94*	-19%	-22%	-3%
C=C1C[C@@]23CC[C@H]4[C@@](C)(CCC[C@@]4(C)C(=O)OC4OC(CO)C(O)C(O)C4O)[C@@H]2CC[C@]1(OC1OC(CO)C(O)C(O)C1OC1OC(CO)C(O)C(O)C1O)C3 (stereo not given in full)	.	-7	.	.	.
O=[N+]([O-])c1cc(Cl)ccc1Nc1nc(Nc2ccc(Cl)cc2[N+](=O)[O-])nc(N2CCOCC2)n1	20%	.	.	.	.
CN(C)C1CCc2[nH]c3ccc(NC(=O)c4ccc(F)cc4)cc3c2C1 (stereo not given)	.	.	1%	.	.
CCOC(=O)c1cnc(-c2ccccc2)nc1N(C)C	-49%	-7	-10%	0%	-2%
Cc1ccc(-c2noc(C3CCCN(C(=O)c4ccccc4Br)C3)n2)o1 (stereo not given)	10µM*	-6	-6%	1%	-3%
O=C(CNS(=O)(=O)c1ccccc1)N1CCc2ccccc2C1	11µM*	10	-15%	-1%	0%
COc1ccc(NC(=O)COc2ccccc2C(=O)Nc2ccccc2)cc1	4%	.	.	.	.
NC(C(=O)O)c1cccc(O)c1 (stereo not given)	.	.	14%	.	.
O=S(=O)(c1ccccc1Cl)N1CCN(c2nc(-c3cccs3)nc3ccccc23)CC1	-15%	.	.	.	.
CNC(=O)c1sc2nc(-c3ccc(OC)cc3)cn2c1C	?	10	-3%	-2%	-5%
CCC(=O)N/C(N)=N/c1nc2ccccc2o1	2µM*	-2	4%	3%	0%
O=C(COC(=O)Cn1cnc2ccccc2c1=O)Nc1ccc(Cl)cc1	0%	3	?	-2%	1%
COC(=O)N/N=C\C=C\c1ccc2c(c1)OCO2	4.5µM*	-7	-4%	5%	2%
Clc1ccc(OCc2nnc(-c3ccccc3Br)o2)c(Cl)c1	3.2µM*	-8	-13%	-5%	2%
Cc1ccc(SCn2nnc3ccccc3c2=O)c(C)c1	13µM*	-2	?	-5%	-1%
SMILES	BRCA1 expr act	TSHR antagonist	Anesthetic bind	ASM inhibitor	PTAP TSG101 blk
CC(=O)Nc1nc(COc2ccccc2)cs1	10µM*	-5	-8%	6%	-7%
OC(CBr)C[n+]1cc(Br)cc2ccccc21 (stereo not given)	-27%	.	.	.	.
Nc1c(-c2ccccc2)cnn1-c1cccc(C(F)(F)F)c1	5µM*	-14	-14%	-1%	-2%
CNC(=O)c1c(Cl)cnn1-c1ccc(C)cc1	6.3µM*	-6	1%	3%	0%
CCC1(c2ccc(O)cc2)NC(=O)NC1=O (stereo not given)	.	.	0%	.	.
CS(=O)(=O)C1=NSC2=NC(=O)/C(=C\c3ccc(-c4ccccc4)o3)C(=N)N21	.	-31	-6%	.	.
COc1ccc(NC(=O)Nc2nnc(C(C)C)s2)cc1	10µM*	-2	-23%	-3%	-4%
CCOc1ccc(C(=O)/C=C/c2ccc(SC)cc2)cc1	13%	-20	-19%	134%	-4%
O=C(Nc1ccc(OCc2ccccc2)cc1)c1ccccc1	76%	-4	-4%	-1%	2%
O=C(O)c1ccccc1OS(=O)(=O)O	.	.	4%	.	.
N#C/C(=C\c1ccc(OCc2ccccc2)cc1)C(=O)Nc1ccc(C(=O)O)cc1	11µM*	-21	2%	3%	-8%
O=C(Nc1ccc(N2CCCC2)cc1)c1cc2ccccc2o1	8.9µM*	10	-14%	-3%	1%
COC(=O)Nc1nnc(/C=C/c2ccc(OC)cc2)s1	11µM*	-10	-11%	373%	0%
Cc1cc(C)c2c(c1)C1C=CCC1C(C(=O)O)N2 (stereo not given)	10%	.	.	.	.
CCc1nnc(NC(=O)[C@@H]2CCCN2C(=O)c2cccs2)s1	7%	.	.	.	.
COCC(C)NC(=O)c1cc(-c2cccc(OC)c2)on1 (stereo not given)	10µM*	-6	-10%	1%	-3%
COc1cccc(NC(=O)c2cccc(C(=O)Nc3cccc(OC)c3)c2)c1	-3%	6	-5%	-1%	-2%
COc1ccc(C(=O)Nc2nnc(-c3ccccc3)s2)cc1	7.1µM*	-5	0%	0%	1%
COc1cc(OC)cc(C(=O)Nc2ccc3c(c2)OCCO3)c1	13µM*	-4	-4%	0%	-2%
Cc1cccc(C(=O)Nc2sc(C)c(-c3ccccc3)c2C#N)c1	?	-38	-7%	-14%	-1%
CCCC(=O)N/C(N)=N/c1nc2ccccc2o1	?	1	1%	-1%	1%
NC1=NC(=O)/C(=C\C=C\c2ccccc2)S1	62%	-3	-11%	9%	0%
